High-throughput results: PubChem BioAssay, The Scripps Research Institute Molecular Screening Center
hgDAF-12 ag: hgDAF-12 agonism, primary luciferase screen | 1.8% of 370,000 active | HEK293 GAL4-hgDAF12 UAS-luciferase reporter, agonist luminescence; normalized to butyrate control | AID 687014 | activation, % at 6.8 µM;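 active = activation above a cutoff set at the mean of all screened compounds plus 3 SD, cut at about 10% in these data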
hcDAF12 agonist: activators of H. contortus DAF-12 nuclear receptor; 1.4% of 370,000 active; HEK293 hcDAF-12 lit1-tk-luc reporter, luminescence; 0% DMSO, 100% Δ7-dafachronic acid; activation, % at 6.8 µM;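 active = activation above the mean of all tested compounds plus 3 SD, cut at about 5.5% in these data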
DAX1 inh-1: blocks DAX1 repression of SF-1 activated StAR promoter; HEK293T StAR-luciferase reporter, SF-1/DAX-1 repression relief; 1.1% of 370,000 active; inhibition, % at 6.8 µM;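 active = inhibition above the mean over all tested compounds plus 3 SD, cut at about 3.6% in these data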;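 also: higher inhibition means more luminescence from relief of DAX-1 repression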
DAX1 inh-2: NR0B1 (DAX1) inhibition; HEK293 Gal4-DAX1 luciferase reporter, luminescence; 0.99% of 340,000 active; inhibition, % at 6.75 µM; P51843;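 active = inhibition above the mean over all tested compounds plus 3 SD, cut at about 4.2% in these data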;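 also: inhibition shows as a rise in luminescence from relieved DAX1 repression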
Target sequence (P51843 207-470 limits assumed): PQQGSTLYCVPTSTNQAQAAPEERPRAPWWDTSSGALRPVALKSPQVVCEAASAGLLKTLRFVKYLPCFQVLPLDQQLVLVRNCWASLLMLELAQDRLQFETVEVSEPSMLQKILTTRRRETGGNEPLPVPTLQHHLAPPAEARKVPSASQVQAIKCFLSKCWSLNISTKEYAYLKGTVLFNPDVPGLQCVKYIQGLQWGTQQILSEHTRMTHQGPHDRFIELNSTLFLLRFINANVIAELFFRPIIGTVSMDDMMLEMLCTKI
ssDAF-12 act: S. stercoralis DAF-12 activation, primary screen. HEK293 ssDAF-12/GRIP1 lit1-tk-luc reporter, luminescence; % of 3 µM dafachronic acid response. activation, % at 6.8 µM. 1% of 370,000 active. AID 652126;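 active = activation above the mean over all tested compounds plus 3 SD, cut at about 0.9% in these data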
hgDAF12 ag: hgDAF-12 agonism, confirmation assay. 80% of 3,300 active. activation, % at 6.8 µM. AID 743050. shares compounds with hgDAF-12 ag. HEK293 GAL4-hgDAF12 luciferase reporter, agonist mode; percent of butyrate response;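 active = mean activation over triplicate wells above the hit cutoff derived from the earlier primary screen, cut at about 11% in these data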
LXRb DAF12 ctr: counter-screen for DAF-12 agonists: agonists of human LXR-beta; activation, % at 6.8 µM; shares compounds with hgDAF-12 ag; HEK293 Gal4-LXR luciferase reporter, 24 h; 3,300 tested, under 10 active;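 active = mean activation of the triplicate above a set limit carried over from the primary screen, none filed active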
Each line names hits and unclear results; the compound was inactive in the other large screens (follow-up assays come after a bar, where shown). Sampled rows, rich in hits. Any-hit rate of the full collection: about 4.1%.

Cc1cccc(S(=O)(=O)Nc2ccc(-c3nc4ccc(C)cc4s3)cc2)c1	hgDAF-12 ag 22, DAX1 inh-1 4.2 | hgDAF12 ag 21 | LXRb DAF12 ctr inactive
Clc1ccc(-n2cc(COCc3ccccc3)nn2)cc1	hgDAF-12 ag 21, DAX1 inh-1 3.8 | hgDAF12 ag 11 | LXRb DAF12 ctr inactive
COc1ncccc1-c1nnn(-c2ccc(C)cc2)n1	hgDAF-12 ag 17 | hgDAF12 ag 17 | LXRb DAF12 ctr inactive
CC(C)CN1C(=O)[C@@]2(CC(=O)N(C)C2c2ccccc2)c2cc(-n3cc(-c4ccccc4)nn3)ccc21 (some centres not stated)	none (no result: DAX1 inh-2)
Cc1onc(-c2c(Cl)cccc2Cl)c1C(=O)N(C)Cc1ccccc1	none
CCOC(=O)Cc1csc(NC(=O)c2ccco2)n1	hgDAF-12 ag 13.3 | hgDAF12 ag inactive | LXRb DAF12 ctr inactive
Cc1ccccc1C1CCCN(C(=O)c2cc(COc3c(F)cccc3F)on2)C1 (configuration not stated)	none
Cc1ccc(Nc2ncccc2C(N)=O)cc1	hgDAF-12 ag 14.1 | hgDAF12 ag 13.1 | LXRb DAF12 ctr inactive
COc1ccccc1C(=O)NNC(=O)c1cccc([N+](=O)[O-])c1	none
CC1(C(=O)NCC2CC2)CCN1C(=O)C/C=C/c1ccccc1 (configuration not stated)	none (no result: DAX1 inh-2)
COCCCN=C1NN=C(c2cc(C)n(Cc3ccco3)c2C)CS1	hgDAF-12 ag 14.6, ssDAF-12 act 1.6 | hgDAF12 ag inactive | LXRb DAF12 ctr inactive
CCOC(=O)c1sc(Nc2nc3c(F)cccc3s2)cc1C	hgDAF-12 ag 16 | hgDAF12 ag 13 | LXRb DAF12 ctr inactive
C(=C/c1ccccc1)/c1ccccc1	none (no result: DAX1 inh-2)
CC(C)(C)C(=O)N/C(N)=N/c1nc2ccccc2o1	hgDAF-12 ag 13, DAX1 inh-2 4.8, ssDAF-12 act 1.5 | hgDAF12 ag 15 | LXRb DAF12 ctr inactive
C=C(C)C(=O)N1CC2(CC(c3cccc(NC(=O)/C(C)=C\C)c3)=NO2)C[C@H]1C(N)=O (some centres not stated)	none
CC1CN(CC(O)COC(c2ccc(Cl)cc2)c2ccc(Cl)cc2)CC(C)O1 (configuration not stated)	none
CCOC(=O)C1(C)CCCN(C(=O)c2cc(OC)c(OC)c(OC)c2)C1 (configuration not stated)	none (no result: DAX1 inh-2)
O=C(O)c1ccc(N=NN2CCCCC2)cc1	hgDAF-12 ag 14 (no result: DAX1 inh-2) | hgDAF12 ag 12 | LXRb DAF12 ctr inactive
O=C(NCc1ccc(Cl)cc1)c1cnn2ccccc12	hgDAF-12 ag 18, DAX1 inh-1 3.8 | hgDAF12 ag 13 | LXRb DAF12 ctr inactive
Cc1ccc2c(c1)N(CCCC(=O)N(C)Cc1ccccc1F)C(=O)CO2	none (no result: DAX1 inh-2)
CCOC(=O)c1ccc(COc2ccc(C(C)C)cc2)o1	none
c1cnn2c(-c3ccc4c(c3)CCO4)cnc2c1	hgDAF-12 ag 14 (no result: DAX1 inh-2) | hgDAF12 ag inactive | LXRb DAF12 ctr inactive
Cc1cc(C)nc(NC(=S)Nc2ccc(F)cc2F)c1	none
CCCn1c(C)cc(C(=O)CN2C(=O)NC3(CCCCCC3)C2=O)c1C	hgDAF-12 ag 16 | hgDAF12 ag inactive | LXRb DAF12 ctr inactive
COc1ccc(-c2nc(C#N)c(NCc3ccco3)o2)cc1	hgDAF-12 ag 15.6 | hgDAF12 ag 16.1 | LXRb DAF12 ctr inactive
CC(=O)c1cccc(NS(=O)(=O)c2ccc(N/C=C\C(=O)c3ccc(C)cc3)cc2)c1	none
O=C(Nc1ccc(/C=C/c2nc3ccccc3o2)cc1)c1c(F)cccc1F	hgDAF-12 ag 16 | hgDAF12 ag 19 | LXRb DAF12 ctr inactive
CN(C(=O)COC(=O)c1ccc2c(c1)OCO2)C1CCCCC1	hgDAF-12 ag 13 | hgDAF12 ag inactive | LXRb DAF12 ctr inactive
O=C(O)c1ccc(NC(=O)C2C3CCC(O3)C2C(=O)O)cc1 (configuration not stated)	hgDAF-12 ag 14.0, hcDAF12 agonist 6.0, ssDAF-12 act 1.4 | hgDAF12 ag inactive | LXRb DAF12 ctr inactive
Cc1ccc(C)c(-c2nnc(NC(=O)CCS(=O)(=O)c3ccccc3)o2)c1	none
Fc1ccccc1CSc1nnc(-c2cccnc2)o1	hgDAF-12 ag 14, DAX1 inh-2 4.6 | hgDAF12 ag 11 | LXRb DAF12 ctr inactive
COc1cc(/C=N/n2cnnc2)ccc1OS(=O)(=O)c1ccccc1[N+](=O)[O-]	none
COc1ccc(OC)c(S(=O)(=O)NCC2CCN(C(=O)C(=O)c3cccs3)CC2)c1	none (no result: DAX1 inh-2)
COc1cc(C(=O)NC2CCN(C)CC2)ccc1Nc1ncc2c(n1)N(C1CCCCC1)CCC(=O)N2C	none
COc1ccccc1OCCCC(=O)Nc1nccs1	hgDAF-12 ag 14, DAX1 inh-1 4.5 | hgDAF12 ag 11 | LXRb DAF12 ctr inactive
COc1ccc(C2=Nc3ccccc3N(C(=O)c3ccc4c(c3)OCO4)C2C(=O)Nc2c(C)cccc2C)cc1 (configuration not stated)	hgDAF-12 ag 14 (no result: DAX1 inh-2) | hgDAF12 ag inactive | LXRb DAF12 ctr inactive
COc1ccc(-n2nc3ccccc3n2)cc1	none
O=C(NCc1ccco1)C1CCCN(S(=O)(=O)c2ccc([N+](=O)[O-])cc2)C1 (configuration not stated)	none (no result: DAX1 inh-2)
COc1ccccc1N/C=C/c1onc(C)c1[N+](=O)[O-]	none
O=C(CN1C(=O)CCSc2ccccc21)Nc1cccc(Cl)c1F	none (no result: DAX1 inh-2)
COc1ccc(-c2nnc(N(C)C(=O)C3CCOC3)s2)cc1 (configuration not stated)	none
CC(O)CNC(=O)C1CCN(Cc2ccc(OCc3ccccc3)cc2)CC1 (configuration not stated)	none
Cc1ccc(CN2CCN(CCC(C)C)C(CCO)C2)s1 (configuration not stated)	none
CCOC(=O)c1sc(NC(=O)c2cccs2)cc1C	hgDAF-12 ag 15 | hgDAF12 ag 14 | LXRb DAF12 ctr inactive
COc1ccc(-n2c(COc3ccc(Cl)cc3)nnc2SCC(=O)c2ccc(-c3ccccc3)cc2)cc1	none (no result: DAX1 inh-2)
O=c1[nH]c(C2CCCN(S(=O)(=O)c3ccc(F)cc3)C2)nc2c1nnn2Cc1ccc(F)cc1 (configuration not stated)	none
CCSCC(C)(C)n1[nH]c2ccccc2c1=O	hgDAF-12 ag 14 | hgDAF12 ag inactive | LXRb DAF12 ctr inactive
C/C(=N\NC(=O)c1cc(C(C)C)[nH]n1)c1ccncc1	none
Cc1ccc(NC(=S)N2CCCC(c3nc4ccccc4[nH]3)C2)cc1 (configuration not stated)	none
O=C(N=Nc1c(O)[nH]c2ccccc12)c1ccc(CN2CCOCC2)cc1	none
Cc1occc1C(=O)N/N=C/C(Br)=C/c1ccccc1	hgDAF-12 ag 17 | hgDAF12 ag 14 | LXRb DAF12 ctr inactive
O=C(CCC1CCN(C(=O)CC2=CCCCC2)CC1)NCc1ccc(F)cc1	none
